# Results: the supplement of paper PMC8728848
# This excerpt belongs to a sample that is enriched for the strongest signals.
# Tests used:
# Experiment in all cases: glycan array binding signal (z-score within array); higher = stronger binding
# Details in all cases: glycan notation: IUPAC condensed, linker removed
# [1] = target: Fuc(a1-2)Gal(b1-3)GalNAc(a1-3)[Fuc(a1-2)]Gal(b1-4)Glc
# Procedure, shortened: (§1)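 The binding signal is a Z-score computed within each array and averaged over linkers. Arrays of the same protein sequence at different concentrations or buffers were also averaged together. Data originate from 3228 arrays in the Consortium for Functional Glycomics database, kept only where the protein sequence was available.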
# [2] = target: Fuc(a1-2)Gal(b1-3)GlcNAc(b1-3)GalNAc
# Procedure, shortened: as §1
# [3] = target: Fuc(a1-2)Gal(b1-3)[Fuc(a1-4)]GlcNAc(b1-2)Man(a1-3)[Fuc(a1-2)Gal(b1-3)[Fuc(a1-4)]GlcNAc(b1-2)Man(a1-3)]Man(b1-4)GlcNAc(b1-4)GlcNAc
# Procedure, shortened: as §1
# [4] = target: Fuc(a1-2)Gal6S(b1-3)GlcNAc6S
# Procedure, shortened: as §1
# [5] = target: Fuc(a1-2)[Gal(a1-3)]Gal(b1-4)Glc
# Procedure, shortened: as §1
# [6] = target: Fuc(a1-2)[Gal(a1-3)]Gal(b1-4)GlcNAc(b1-2)Man(a1-3)[Fuc(a1-2)[Gal(a1-3)]Gal(b1-4)GlcNAc(b1-2)Man(a1-6)]Man(b1-4)GlcNAc(b1-4)[Fuc(a1-6)]GlcNAc
# Procedure, shortened: as §1
# [7] = target: Fuc(a1-2)[Gal(a1-3)]Gal(b1-4)GlcNAc(b1-3)[Fuc(a1-2)[Gal(a1-3)]Gal(b1-4)GlcNAc(b1-6)]GalNAc
# Procedure, shortened: as §1
# [8] = target: Fuc(a1-2)[Gal(a1-3)]Gal(b1-4)[Fuc(a1-3)]GlcNAc(b1-3)GalNAc
# Procedure, shortened: as §1
# [9] = target: Fuc(a1-2)[GalNAc(a1-3)]Gal(b1-3)GalNAc(a1-3)[Fuc(a1-2)]Gal(b1-4)GlcNAc
# Procedure, shortened: as §1
# [10] = target: Fuc(a1-2)[GalNAc(a1-3)]Gal(b1-3)GlcNAc(b1-2)Man(a1-3)[Fuc(a1-2)[GalNAc(a1-3)]Gal(b1-3)GlcNAc(b1-2)Man(a1-6)]Man(b1-4)GlcNAc(b1-4)GlcNAc
# Procedure, shortened: as §1
# [11] = target: Fuc(a1-2)[GalNAc(a1-3)]Gal(b1-4)[Fuc(a1-3)]GlcNAc(b1-3)GalNAc
# Procedure, shortened: as §1
# [12] = target: Fuc(a1-3)[Gal(b1-4)]Glc6S
# Procedure, shortened: as §1
# [13] = target: Fuc(a1-3)[Gal3S(b1-4)]Glc
# Procedure, shortened: as §1
# [14] = target: Fuc(b1-3)GlcNAc
# Procedure, shortened: as §1
# [15] = target: Gal(a1-4)Gal(b1-4)GlcNAc(b1-3)Gal(b1-4)Glc
# Procedure, shortened: as §1
# [16] = target: Gal(b1-3)GlcNAc(b1-2)Man(a1-3)[Gal(b1-3)GlcNAc(b1-2)Man(a1-6)]Man(b1-4)GlcNAc(b1-4)GlcNAc
# Procedure, shortened: as §1
# [17] = target: Gal(b1-3)[Fuc(a1-4)]GlcNAc(b1-2)Man
# Procedure, shortened: as §1
# [18] = target: Gal(b1-4)GlcNAc(b1-2)Man(a1-3)[Gal(b1-4)GlcNAc(b1-2)Man(a1-6)][GlcNAc(b1-4)]Man(b1-4)GlcNAc(b1-4)[Fuc(a1-6)]GlcNAc
# Procedure, shortened: as §1
# [19] = target: Gal3S(b1-4)[Fuc(a1-3)]GlcNAc6S
# Procedure, shortened: as §1
# [20] = target: Gal3S6S(b1-4)GlcNAc
# Procedure, shortened: as §1
# [21] = target: Gal3S6S(b1-4)GlcNAc6S
# Procedure, shortened: as §1
# [22] = target: Gal4S(b1-4)GlcNAc
# Procedure, shortened: as §1
# [23] = target: Gal6S(b1-4)GlcNAc6S
# Procedure, shortened: as §1
# [24] = target: GalNAc(a1-3)Gal
# Procedure, shortened: as §1
# [25] = target: GalNAc(b1-4)GlcNAc(b1-3)GalNAc(b1-4)GlcNAc
# Procedure, shortened: as §1
# [26] = target: GalNAc4S6S(b1-4)GlcNAc
# Procedure, shortened: as §1
# [27] = target: GlcNAc(b1-2)Gal(b1-3)GalNAc
# Procedure, shortened: as §1
# [28] = target: GlcNAc(b1-3)Fuc
# Procedure, shortened: as §1
# [29] = target: GlcNAc(b1-3)Gal(b1-4)GlcNAc(b1-2)Man(a1-3)[GlcNAc(b1-3)Gal(b1-4)GlcNAc(b1-2)Man(a1-6)]Man(b1-4)GlcNAc(b1-4)GlcNAc
# Procedure, shortened: as §1
# [30] = target: GlcNAc(b1-3)Gal(b1-4)GlcNAc(b1-3)Gal(b1-4)GlcNAc(b1-2)[GlcNAc(b1-3)Gal(b1-4)GlcNAc(b1-3)Gal(b1-4)GlcNAc(b1-6)]Man(a1-6)[GlcNAc(b1-3)Gal(b1-4)GlcNAc(b1-3)Gal(b1-4)GlcNAc(b1-2)Man(a1-3)]Man(b1-4)GlcNAc(b1-4)[Fuc(a1-6)]GlcNAc
# Procedure, shortened: as §1
# [31] = target: GlcNAc(b1-3)Gal(b1-4)GlcNAc(b1-3)Gal(b1-4)GlcNAc(b1-3)GalNAc
# Procedure, shortened: as §1
# [32] = target: GlcNAc(b1-3)Gal(b1-4)GlcNAc(b1-6)[GlcNAc(b1-3)Gal(b1-3)]GalNAc
# Procedure, shortened: as §1
# [33] = target: GlcNAc6S(b1-3)Gal(b1-4)GlcNAc
# Procedure, shortened: as §1
# [34] = target: Man(a1-2)Man(a1-3)Man
# Procedure, shortened: as §1
# [35] = target: Neu5Ac(a2-3)Gal(b1-4)GlcNAc(b1-2)Man
# Procedure, shortened: as §1
# [36] = target: Neu5Ac(a2-3)Gal(b1-4)GlcNAc(b1-6)[Gal(b1-3)]GalNAc
# Procedure, shortened: as §1
# [37] = target: Neu5Ac(a2-3)Gal(b1-4)[Fuc(a1-3)]GlcNAc(b1-3)Gal(b1-4)[Fuc(a1-3)]GlcNAc(b1-3)Gal(b1-4)[Fuc(a1-3)]GlcNAc
# Procedure, shortened: as §1
# [38] = target: Neu5Ac(a2-3)[GalNAc(b1-4)]Gal(b1-4)Glc
# Procedure, shortened: as §1
# [39] = target: Neu5Ac(a2-6)Gal(b1-4)GlcNAc(b1-2)Man(a1-3)[GlcNAc(b1-2)Man(a1-6)]Man(b1-4)GlcNAc(b1-4)GlcNAc
# Procedure, shortened: as §1
# [40] = target: Neu5Ac(a2-6)Gal(b1-4)GlcNAc(b1-2)Man(a1-6)Man(b1-4)GlcNAc(b1-4)GlcNAc
# Procedure, shortened: as §1
# [41] = target: Neu5Ac(a2-6)Gal(b1-4)GlcNAc(b1-2)Man(a1-6)[Man(a1-3)]Man(b1-4)GlcNAc(b1-4)GlcNAc
# Procedure, shortened: as §1
# [42] = target: Neu5Ac(a2-6)Gal(b1-4)GlcNAc(b1-6)[Gal(b1-3)GlcNAc(b1-3)]Gal(b1-4)Glc
# Procedure, shortened: as §1
# [43] = target: Neu5Ac(a2-6)GlcNAc(b1-4)GlcNAc
# Procedure, shortened: as §1
# [44] = target: Neu5Ac(a2-8)Neu5Ac(a2-3)[GalNAc(b1-4)]Gal(b1-4)Glc
# Procedure, shortened: as §1
# [45] = target: Neu5Ac9Ac(a2-6)Gal(b1-4)GlcNAc
# Procedure, shortened: as §1
binder,measurement,setting,value
Wzz (Escherichia coli) (protein) MRTWKFPSVRVMMRVENNNVSGQNHDPEQIDLIDLLVQLWRGKMTIIISVIVAIVLAIGYLAVAKEKWTSTAIITQPDVGQIAGYNNAMNVIYGQAAPKVSDLQETLIGRFSSAFSALAETLDNQEEPEKLTIEPSVKNQQLPLTVSYVGQTAEGAQMKLAQYIQQVDDKVNQELEKDLKDNIALGRKNLQDSLRTQEVVAQEQKDLRIRQIQEALQYANQAQVTKPQIQQTGEDITQDTLFLLGSEALESMIKHEATRPLVFSSNYYQTRQNLLDIDNLDVDKLDIHAYLYVMKPTLPIRRDSPKKAITLILAVLLGGMVGAGIVLGRNALRNYNAK,glycan array binding signal (z-score),[1],0.119
same,glycan array binding signal (z-score),[2],-0.55
same,glycan array binding signal (z-score),[3],0.002
same,glycan array binding signal (z-score),[4],2.91
same,glycan array binding signal (z-score),[5],0.055
same,glycan array binding signal (z-score),[6],-0.233
same,glycan array binding signal (z-score),[7],0.857
same,glycan array binding signal (z-score),[8],1.59
same,glycan array binding signal (z-score),[9],1.11
same,glycan array binding signal (z-score),[10],-0.965
same,glycan array binding signal (z-score),[11],0.633
same,glycan array binding signal (z-score),[12],1.46
same,glycan array binding signal (z-score),[13],-0.538
same,glycan array binding signal (z-score),[14],0.034
same,glycan array binding signal (z-score),[15],0.032
same,glycan array binding signal (z-score),[16],1.41
same,glycan array binding signal (z-score),[17],2.68
same,glycan array binding signal (z-score),[18],-0.511
same,glycan array binding signal (z-score),[19],2.08
same,glycan array binding signal (z-score),[20],0.861
same,glycan array binding signal (z-score),[21],16.9
same,glycan array binding signal (z-score),[22],-0.728
same,glycan array binding signal (z-score),[23],4.99
same,glycan array binding signal (z-score),[24],-0.563
same,glycan array binding signal (z-score),[25],-0.667
same,glycan array binding signal (z-score),[26],5.1
same,glycan array binding signal (z-score),[27],-0.1
same,glycan array binding signal (z-score),[28],0.1
same,glycan array binding signal (z-score),[29],-0.684
same,glycan array binding signal (z-score),[30],-0.222
same,glycan array binding signal (z-score),[31],0.801
same,glycan array binding signal (z-score),[32],-0.084
same,glycan array binding signal (z-score),[33],0.081
same,glycan array binding signal (z-score),[34],-0.72
same,glycan array binding signal (z-score),[35],2.37
same,glycan array binding signal (z-score),[36],-0.035
same,glycan array binding signal (z-score),[37],-1.71
same,glycan array binding signal (z-score),[38],-0.397
same,glycan array binding signal (z-score),[39],1.21
same,glycan array binding signal (z-score),[40],2.29
same,glycan array binding signal (z-score),[41],1.66
same,glycan array binding signal (z-score),[42],-0.436
same,glycan array binding signal (z-score),[43],0.29
same,glycan array binding signal (z-score),[44],1.61
same,glycan array binding signal (z-score),[45],-0.542
